Data published in the supplement of paper PMC9399229.
Where a name gives a salt, the structure may show the parent alone. ± gives the standard deviation of the averaged measurements. Whole data set: some 1,900 compounds, median “relative cell viability (CellTiter-Glo), compound alone” near 1, cut for the lowest 2% near 0.16. The sample as a whole holds a higher share of the lowest values than the screen did.

What follows are compounds tested on Hep3B (assay: relative cell viability (CellTiter-Glo), compound alone (fraction); higher = more viable cells (less growth inhibition)). Details: cabozantinib 0 µM; 4 days.

Compound | relative cell viability
COc1ccc2cccc(CCNC(C)=O)c2c1 [Agomelatine] | 1.1 ± 0.097
CC(=O)Nc1ccc(NC(=S)NC(=O)c2ccc(C(C)(C)C)cc2)cc1 [Tenovin-1] | 0.269 ± 0.0096
CC1(C)CC[C@]2(NC(=O)C(C)(F)F)CC[C@]3(C)[C@H](C(=O)C=C4[C@@]5(C)C=C(C#N)C(=O)C(C)(C)[C@@H]5CC[C@]43C)[C@@H]2C1 [Omaveloxolone (RTA-408)] | 0.206 ± 0.0087
COc1cc(N2CCN(C)CC2)ccc1Nc1nccc(-c2cn(C)c3cnccc23)n1 | 1.05 ± 0.027
CC(=O)N1CCN(CCOc2ccc(C3CCN(C4=Nn5c(nnc5C(F)(F)F)CC4)CC3)cc2)CC1 | 1.3 ± 0.037
CNc1cc(-c2cccc(Cl)c2Cl)nc(N)n1 | 1.1 ± 0.021
Cc1[nH]nc2ccc(-c3cncc(OC[C@@H](N)Cc4ccccc4)c3)cc12 | 0.123 ± 0.0016
Cn1nc(C(C)(C)C)cc1C(=O)N[C@@H](Cc1cccc(Cl)c1)C(=O)NCC#N [Cathepsin Inhibitor 1] | 1.151 ± 0.011
O=C(NCc1ccc(Oc2ccccc2)cc1)c1nc(-c2cc(Br)c(O)c(Br)c2)no1 | 1.13 ± 0.022
Cn1cc(CNCC2CCN(c3ncc(C(=O)NO)cn3)CC2)c2ccccc21 | 0.163 ± 0.029
O=C(NC1CC1)c1cc(-c2cccs2)on1 [Isoxazole 9 (ISX-9)] | 1.13 ± 0.015
O=C(O)C(S)=Cc1c[nH]c2ccc(F)cc12 | 1.27 ± 0.013
Cc1cc(C)c(CNC(=O)c2cc(-c3ccc(N4CCN(C)CC4)nc3)cc3c2c(C)cn3C(C)C)c(=O)[nH]1 | 1.078 ± 0.0077
O=C(/C=C/c1ccc(O)cc1)c1ccc(O)cc1O [Isoliquiritigenin] | 0.904 ± 0.33
O=c1[nH]c(=O)n(C2CC(O)C(CO)O2)cc1Br (configuration not stated) [Bromodeoxyuridine (BrdU)] | 1.04 ± 0.082
CCCCc1nc2cc(/C=C/C(=O)NO)ccc2n1CCN(CC)CC [Pracinostat (SB939)] | 0.155 ± 0.046
CN(C)Cc1ccc(S(=O)(=O)n2ccc(/C=C/C(=O)NO)c2)cc1 [Resminostat] | 0.781 ± 0.029
Cc1ccc(S(=O)(=O)c2ccc([N+](=O)[O-])o2)cc1 | 0.2656 ± 0.0026
O=[N+]([O-])c1cn2c(n1)OC[C@@H](OCc1ccc(OC(F)(F)F)cc1)C2 | 1.05 ± 0.064
COC(=O)CC[C@H](NC(=O)[C@H](CC(=O)OC)NC(=O)OCc1ccccc1)C(=O)N[C@H](C(=O)N[C@@H](CC(=O)OC)C(=O)CF)C(C)C | 1.25 ± 0.12
CC(C)(Cc1ccc2ccccc2c1)NC[C@@H](O)COc1cccc(Cl)c1C#N | 1.09 ± 0.051
O=C(NCC1(c2nc(-c3ccccc3)cs2)CCOCC1)c1cccc(-c2noc(C(F)(F)F)n2)c1 | 1.1 ± 0.12
Clc1ccc(NN=C(c2ccccc2)c2ccccn2)nc1 | 0.0829 ± 0.0081
O=C(Nc1cccc(Cl)c1)c1ccccn1 | 0.9222 ± 0.0036

Compound | relative cell viability
COc1ccc(CCc2nc3cc(-c4c(C)noc4C)ccc3n2C[C@H](C)N2CCOCC2)cc1Cl | 0.925 ± 0.092
CNC(=O)[C@H](Cc1c[nH]c2ccccc12)NC(=O)[C@@H](CC(=O)NO)CC(C)C [Ilomastat (GM6001, Galardin)] | 1.05 ± 0.021
Cc1ccc(NC(=O)c2ccc(CN3CC[C@H](N(C)C)C3)c(C(F)(F)F)c2)cc1Nc1nccc(-c2cncnc2)n1 [Bafetinib (INNO-406)] | 1.13 ± 0.047
CCCN1CCCC[C@H]1C(=O)Nc1c(C)cccc1C [Ropivacaine HCl] | 1.02 ± 0.075
CC[C@@H](C)Nc1cc(C(=O)N[C@H]2C[C@H]3CC[C@@H](C2)N3c2ccc(C(=O)C3CC3)cn2)c(C)cc1C(N)=O | 0.213 ± 0.014
O=C(O)Cn1nnc(-c2cc(N3CCC(Oc4cc(F)ccc4Br)CC3)no2)n1 | 1.05 ± 0.024
CC(C)(C)c1cc(/C=C(\C#N)C(N)=S)cc(C(C)(C)C)c1O [Tyrphostin AG 879] | 1.04 ± 0.053
FC(F)(F)Oc1ccc2nc(-c3ccc(OCCOCCOc4ccc(-c5nc6ccc(OC(F)(F)F)cc6[nH]5)nc4)cn3)[nH]c2c1 | 0.708 ± 0.0018
O=C(/C=C/c1ccc(CN(CCO)CCc2c[nH]c3ccccc23)cc1)NO [LAQ824 (Dacinostat)] | 0.124 ± 0.015
OCc1c[nH]c2ccccc12 [Indole-3-carbinol] | 1.007 ± 0.0087
O=C(O)CCCc1c[nH]c2ccccc12 [3-Indolebutyric acid (IBA)] | 1.11 ± 0.1
COc1cc(C(=O)N2CCC(N3CCN(C)CC3)CC2)ccc1Nc1ncc2c(n1)N(C)c1ccccc1C(=O)N2C | 1.02 ± 0.019
Cc1cc(F)c(Nc2ncnc3cc(OCc4ccccc4)ccc23)cc1O | 1.17 ± 0.027
COC(=O)[C@H](Cc1ccccc1)NC(=O)[C@@H](N)CC(=O)O [Aspartame] | 1.09 ± 0.15
COC[C@H](NC(=O)c1cnc(C)s1)C(=O)N[C@@H](COC)C(=O)N[C@@H](Cc1ccccc1)C(=O)[C@@]1(C)CO1 [Oprozomib (ONX 0912)] | 0.123 ± 0.005
CC(C)C[C@H](NC(=O)[C@H](Cc1ccccc1)NC(=O)c1cnccn1)B(O)O [Bortezomib (PS-341)] | 0.329 ± 0.066
CC(C)C[C@H](NC(=O)[C@H](CCc1ccccc1)NC(=O)CN1CCOCC1)C(=O)N[C@@H](Cc1ccccc1)C(=O)N[C@@H](CC(C)C)C(=O)[C@@]1(C)CO1 [Carfilzomib (PR-171)] | 0.193 ± 0.016
CC(NC(=O)C(Cc1ccccc1)NC(=O)OCc1ccccc1)C(=O)CF (configuration not stated) | 0.951 ± 0.043
COc1ccc(C[C@H](NC(=O)[C@H](C)NC(=O)CN2CCOCC2)C(=O)N[C@@H](Cc2ccccc2)C(=O)[C@@]2(C)CO2)cc1 | 0.1525 ± 0.00028
CC(C)N(C[C@H]1O[C@@H](n2cnc3c(N)ncnc32)[C@H](O)[C@@H]1O)[C@H]1C[C@@H](CCc2nc3cc(C(C)(C)C)ccc3[nH]2)C1 | 1.12 ± 0.029
C[C@H]1O[C@@H](O[C@H]2[C@@H](O)C[C@H](O[C@H]3[C@@H](O)C[C@H](O[C@H]4CC[C@@]5(C)[C@H](CC[C@@H]6[C@@H]5C[C@@H](O)[C@]5(C)[C@@H](C7=CC(=O)OC7)CC[C@]65O)C4)O[C@@H]3C)O[C@@H]2C)C[C@H](O)[C@@H]1O [Digoxin] | 0.0999 ± 0.0026
C[C@H]1Oc2cc(cnc2N)-c2c(nn(C)c2C#N)CN(C)C(=O)c2ccc(F)cc21 | 1.12 ± 0.049
Cn1cc(C2=C(c3cn(CCCSC(=N)N)c4ccccc34)C(=O)NC2=O)c2ccccc21 [Ro 31-8220 Mesylate] | 1.05 ± 0.1
